Rows were chosen to be rich in hits. Some 3.6% of all compounds tested hit in one or more screens of this group.
APOBEC3A inh – human APOBEC3A DNA deaminase inhibition | P31941 | recombinant A3A, FAM/TAMRA ssDNA deamination fluorescence | inhibition, % at 20 µM | actives 0.41% (n = 330,000) | AID 493011;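 active = at least 40% inhibition at 20 µM here, with at most 30% in a related deaminase screen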;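 also: plate controls were A3A with DMSO for no effect and wells lacking A3A enzyme for full effect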
Target sequence (P31941 whole entry, looked up): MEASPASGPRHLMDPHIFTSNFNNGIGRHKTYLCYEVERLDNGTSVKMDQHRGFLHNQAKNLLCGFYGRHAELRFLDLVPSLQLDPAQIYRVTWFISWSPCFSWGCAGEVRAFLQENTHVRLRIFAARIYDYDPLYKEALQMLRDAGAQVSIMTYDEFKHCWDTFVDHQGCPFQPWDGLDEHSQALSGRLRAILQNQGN
Wnt bcat act – activates Wnt/beta-catenin signaling in a reporter cell assay | activator, plate reader | activation, % at 9.35 µM | actives 1.2% (n = 300,000); in the data active = activation above about 30%, passing the limit was not always enough; inconclusive = no clear call, values can overlap the other calls;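 also: 0% = neutral control wells and 100% = positive control wells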
esBAF inh – SWI/SNF esBAF complex inhibition; reporter increase, % at 12.5 µM; AID 602393; mouse ES cells, Bmi1-luciferase knock-in reporter, 24 h; 100% = twice the neutral-well signal; actives 2% (n = 350,000); in the data active = activation above about 40%; inconclusive = no clear call, values can overlap the other calls;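 also: 0% = median of the plate's neutral control wells and 100% = double that signal; a rise in the Bmi1 reporter signal indicates esBAF inhibition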
PHOSPHO1 inh – PHOSPHO1 (human) inhibition | Q8TCT1 | recombinant PHOSPHO1, absorbance phosphatase assay | inhibition, % at 13.3 µM | actives 1.1% (n = 290,000) | AID 1565; in the data active = inhibition above about 60%
MITF TRPM1 HTS – MITF TRPM1 promoter activation in melanoma cells; SK-MEL-5 TRPM1-promoter luciferase, 24 h; % of positive control, neutral wells = 0; activation, % at 12.5 µM; actives 0.75% (n = 300,000); AID 588334;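 active = mean activation of at least 80% with every replicate also reaching 80%; inconclusive = mean reaches 80% but some replicate falls short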;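 also: 0% = neutral control wells and 100% = parthenolide positive control wells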
A3G deaminase – APOBEC3G (human) deaminase inhibition; recombinant A3G, ssDNA deamination FAM/TAMRA fluorescence; AID 493012; actives 0.28% (n = 330,000); inhibition, % at 20 µM;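 active = inhibition of at least 40% at 20 µM, with no more than 30% in the related APOBEC3A deaminase screen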;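 also: plate controls were DMSO wells with A3G for no effect and wells lacking A3G enzyme for full effect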
Target sequence (Q9HC16 whole entry, looked up): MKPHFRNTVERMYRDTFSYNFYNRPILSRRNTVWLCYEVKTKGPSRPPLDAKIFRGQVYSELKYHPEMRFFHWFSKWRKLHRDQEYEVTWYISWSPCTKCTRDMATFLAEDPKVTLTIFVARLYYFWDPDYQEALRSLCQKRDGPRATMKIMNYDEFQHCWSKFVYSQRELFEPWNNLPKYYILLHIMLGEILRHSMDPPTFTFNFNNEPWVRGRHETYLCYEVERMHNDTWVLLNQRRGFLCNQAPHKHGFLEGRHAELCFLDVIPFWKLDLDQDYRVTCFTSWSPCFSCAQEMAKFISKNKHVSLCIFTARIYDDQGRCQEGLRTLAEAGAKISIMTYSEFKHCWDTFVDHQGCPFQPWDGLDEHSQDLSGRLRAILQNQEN
The depositor's hits bear a star; ? = inconclusive; nt = not tested or not shown.

SMILES	APOBEC3A inh	Wnt bcat act	esBAF inh	PHOSPHO1 inh	MITF TRPM1 HTS	A3G deaminase
O=C(COc1ccccc1Br)Nc1ccc2c(c1)OCCCO2	-2	0	51*	-1	108*	-7
CC(C)(C)c1ccc(S(=O)(=O)NCC(=O)Nc2ccc(-c3nc4ccccc4s3)cc2)cc1	-7	nt	53*	-15	58	-10
Cc1ccc(S(=O)(=O)N(C)C[C@@H]2Oc3cc(C#CC4CCCC4)ccc3S(=O)(=O)N([C@@H](C)CO)C[C@H]2C)cc1	nt	nt	5	nt	nt	nt
CCOC(=O)COn1c(=O)c(-c2cc3ccccc3o2)[n+]([O-])c2ccccc21	-2	21	52*	18	nt	-7
COc1cc(OC)cc(C(=O)N[C@H](C(=O)NCc2cccs2)C(C)C)c1	0	0	1	33	-3	-6
CCCC(=O)N1CCC1(C)C(=O)Nc1cc(-c2ccccc2)nn1C (stereo not given)	nt	33*	55*	nt	nt	nt
O=C(Nc1sc2c(c1C(=O)O)CCCCC2)c1ccccc1	-3	10	nt	4	60	8
Cc1ccccc1OCc1nc(-c2ccccc2)no1	-2	nt	nt	9	97*	-2
CCc1ccc(Nc2nnc(SCC(=O)Nc3sccc3C(N)=O)s2)cc1	-1	nt	nt	15	13	-8
CCOC(=O)/C=c1\s/c(=C(\C#N)C(=O)NC)n(-c2ccccc2)c1=O	-1	0	-18	11	-5	-4
CC1CCCN(C(=O)CSc2nnc(-c3cccs3)o2)C1 (stereo not given)	-1	13	15	45	89*	-2
COc1ccc(/C=C/C(=O)NC(=S)Nc2ccccn2)cc1	1	12	48*	-56	55	-7
Cn1c(C(=O)NCC2CCCO2)cc2oc3ccccc3c21 (stereo not given)	16	nt	76*	11	61	-4
O=C1CCC[C@@H]2C[C@@]3(C[C@@H]4CCN1[C@H]24)Nc1cc(Cl)c(Cl)cc1NC3=NCc1ccccc1	nt	9	74*	nt	1	nt
Cn1ccnc1SCC(=O)N1CCc2ccccc21	-2	13	15	48	39	-12
CCCCN(Cc1ccco1)S(=O)(=O)c1c[nH]c(C(=O)OC)c1	2	-2	3	27	-2	1
COc1cc(OC)cc(C(=O)Nc2cccc(-c3ccc(N4CCOCC4)nn3)c2)c1	-1	20	33	nt	101*	-2
CCN(CC)c1ccc(/C=N/NC(=O)OC)c(O)c1	-5	-1	27	19	nt	-4
O=C(OCc1ccc(Cl)c(Cl)c1)c1ccc[nH]1	3	12	50*	40	56	-6
C=CCn1c(=O)/c(=C\c2ccccn2)s/c1=C(/C#N)C(=O)NCC1CCCO1 (stereo not given)	0	0	-7	-79	7	0
CC(=O)Nc1nc(COc2ccc3ccccc3c2)cs1	-4	55*	31	18	65	-4
CC(C)(C)n1cnc2cc(NC(=O)c3cccs3)ccc21	2	?	35	23	?	-12
Cc1cc(C)n2nc(-c3ccccc3)cc2n1	-4	12	43*	55	12	-6
CO[C@H]1CN(C)C(=O)c2cc(NC(=O)c3ccccc3)ccc2OC[C@H](C)N(C(=O)CN(C)C)C[C@@H]1C	nt	nt	-3	nt	nt	nt
COc1ccc(C(=O)NCCn2ccc3ccccc32)c(OC)c1	-6	14	55*	1	51	-3
SMILES	APOBEC3A inh	Wnt bcat act	esBAF inh	PHOSPHO1 inh	MITF TRPM1 HTS	A3G deaminase
C[C@@H]1CN([C@@H](C)CO)C(=O)c2cccc(NC(=O)c3nc4ccccc4s3)c2O[C@@H]1CN(C)Cc1ccc(C(F)(F)F)cc1	nt	nt	12	nt	nt	nt
Cc1ccc(CNC(=O)C2CC(c3cccc([N+](=O)[O-])c3)=NO2)cc1 (stereo not given)	0	3	9	18	0	-6
COc1ccc(-c2n[nH]c(=S)o2)c(OC)c1	-5	nt	1	103*	7	-1
O=C(Nc1cc(F)c(Br)cc1F)c1ccc(Cl)cc1	-1	49*	nt	3	75	-5
C(=N\Nc1nccc(-c2cccnc2)n1)/c1ccccc1	-2	49*	nt	24	nt	-7
CO[C@@H](CN(C)Cc1ccc2c(c1)OCO2)[C@@H](C)CN(C(=O)c1ccccc1)[C@H](C)CO	nt	nt	-6	nt	nt	nt
O=C(Nc1ccc(-c2ccc3nncn3n2)cc1)C1CCCC1	3	44*	14	-2	49	-1
CCNC(=O)[C@@H]1[C@@H](CO)[C@@H]2Cn3c(ccc(/C=C/c4ccccc4)c3=O)[C@@H]2N1C(=O)C1CC1	nt	nt	0	nt	nt	nt
N#C/C(=C/c1ccc2c(c1)OCO2)C(=O)Nc1ccc(O)cc1	0	-3	16	6	21	-3
CN1CCN(C(=O)c2ccc(-c3cccs3)s2)CC1	-4	36*	nt	-8	nt	-7
CCCNC(=O)Nc1ccc2c(c1)C(=O)N(C)C[C@@H](OC)[C@H](C)CN(Cc1ccc(-c3ccccn3)cc1)[C@@H](C)CO2	nt	nt	4	nt	nt	nt
C=C(C)c1cccc(C(C)(C)NC(=O)NCc2cccnc2)c1	0	-1	nt	41	8	-11
Cc1nc(NC(=O)c2ccccc2)sc1-c1csc(NCc2ccccc2)n1	-2	0	18	17	6	0
O=C(NCCCn1ccnc1)c1sc2cc([N+](=O)[O-])ccc2c1Cl	nt	6	63*	nt	nt	nt
CCCN1C[C@@H](C)[C@H](OC)CN(C)C(=O)c2cc(NC(=O)Nc3ccccc3F)ccc2OC[C@@H]1C	nt	nt	-2	nt	nt	nt
COc1cccc(-c2ccc3n(c2=O)C[C@@H]2[C@@H](CO)[C@H](C(=O)NCC4CC4)N(C(C)=O)[C@H]32)c1	nt	nt	5	nt	nt	nt
COc1cccc(C(c2sc3nc(C)nn3c2O)N2CCc3ccccc3C2)c1 (stereo not given)	-6	-2	4	74*	-2	-6
NC(=O)CSc1ncnc2c1oc1ccccc12	4	6	8	7	-2	-2
COC(=O)c1ccc(N2CCC(C)CC2)c(N)c1	3	nt	nt	54	59	-7
Cc1ccc(C(=O)Nc2ccc3c(c2)nc2n3CCSC2)cc1	-2	33*	5	16	nt	-1
CCc1cc(C(=O)Nc2ncccc2O)sc1C	-7	37*	nt	29	2	-7
COc1ccc(C2=NN(CN3C(=O)C(=O)c4ccccc43)C(c3ccc(OC)cc3)C2)cc1 (stereo not given)	4	54*	nt	-7	56	5
CCS(=O)(=O)Nc1ccc2c(c1)C(=O)N(C)C[C@H](OC)[C@@H](C)CN(C(=O)NC(C)C)[C@H](C)CO2	nt	nt	0	nt	nt	nt
COc1ccc(-c2coc3cc(OC)cc(O)c3c2=O)cc1	-5	nt	nt	33	96*	-10
COC(=O)c1ccc(N=NN2CCCCCC2)cc1	-4	0	nt	12	106*	-4
O=C(c1ccccc1)N1CCc2ccccc21	0	nt	nt	6	-2	-6
CSc1nc2ccc(NC(=O)c3cc4ccccc4o3)cc2s1	-4	58*	nt	1	54	-2

Assay outcomes as filed in PubChem.
